Reference: PubChem BioAssay (NCATS)
“And” between values parts separate entries of the source, which are not always exact repeats. Identical values can stand only once. Results filed as inconclusive are left out. The source made the active and inactive calls. Unless noted, calls come from the whole dose curve; as a rule, active = well fitted curve in the direction sought with a large enough effect; inconclusive = small, poorly fitted or top-dose-only effect, or another doubt; inactive = no such curve, though single readings can be large; an effect the other way counts as inactive or inconclusive.

Columns and labels:
[1] = qHTS Assay for Identification of Small Molecule Agonists for Thrombopoietin (TPO) Signaling Pathway (AID 917); note: % is set by controls: 0 for no effect and ±100 for the full control effect
Summary of the method: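 IL-3-dependent murine pro-B Ba/F3 cells, stably transfected with human TPO receptor and GpIIb-promoter luciferase, are incubated 24 hrs at 37 C with test compound and 26 pM TPO; luciferase signal is read after 10 min at room temperature.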

[2] = Cell Viability - BJ (AID 421; calls by dose curve;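 note: potency is the fitted concentration of half-maximal effect; cells exposed to compound for 40 hours at 37 °C before readout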); details: BJ fibroblast viability, qHTS
Summary of the method: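 Luminescent ATP signal (CellTiter-Glo, 20 min at room temperature) served as the read-out of viable BJ cells after 40 hours of compound treatment. Responses were scaled between DMSO and 100 uM tamoxifen, and AC50 values were obtained by Hill modeling.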

[3] = Cell Viability - Mesenchymal (AID 546); details: mesenchymal cells viability, qHTS; activity change, negative = cytotoxicity: at 91.7 µM (top of the series);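 note: cells exposed to compound for 40 hours before reading; 0% = DMSO only and -100% = 100 µM tamoxifen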
Summary of the method: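 Human kidney mesenchymal cells from normal renal glomeruli, 1000 cells/well, rested 5 hr at 37 °C, then treated 40 hr at 37 °C in complete medium. Cellular ATP read by CellTiter-Glo luminescence; AC50 from Hill-equation fits.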

[4] = MultiTox-Fluor Cytotoxicity Assay - LYMP1-002 - Live Cells (AID 955); note: % is set by controls: 0 for no effect and ±100 for the full control effect
Summary of the method: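 Human lymphoblastoid LYMP1-002 cells, 2500/well in complete medium, rested 5 hr at 37 C, then exposed to compounds for 16 hr at 37 C. Live-cell protease cleavage of GF-AFC read by fluorescence (Ex/Em 405/510) after 60 min at room temperature; AC50 from Hill fits.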

[5] = MultiTox-Fluor Cytotoxicity Assay - LYMP1-003 - Live Cells (AID 962);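 note: 0% = DMSO only and full loss = 92 µM tetraoctylammonium bromide; cytotoxic hits lower the live-cell protease signal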
Summary of the method: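 LYMP1-003 human lymphoblastoid cells (2500/well) in complete medium were preincubated 5 hr at 37 C, then exposed to compounds for 16 hr at 37 C. Live-cell protease cleavage of GF-AFC read by fluorescence (Ex/Em 405/510); AC50 from Hill fits.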

[6] = Cell Viability - LYMP1-003 - Assay at 40 hr (AID 964); note: % is set by controls: 0 for no effect and ±100 for the full control effect; nearly all actives have a fitted effect of over 60% in size
Summary of the method: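 Human lymphoblastoid LYMP1-003 cells, 2500/well in complete medium, rested 5 hr at 37 C, then exposed to compounds for 40 hr at 37 C. Viability read as intracellular ATP by CellTiter-Glo luminescence; AC50 from Hill fits of concentration-response data.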

[7] = Cell Viability - LYMP2-009 (AID 968);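 note: 0% = DMSO alone and the full-kill end = tetraoctylammonium bromide at 92 µM; nearly all actives have a fitted effect of over 55% in size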
[8] = Cell Viability - LYMP2-011 (AID 969);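 note: 0% = DMSO only and full inhibition = 92 µM tetraoctylammonium bromide; nearly all actives have a fitted effect of over 60% in size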
Summary of the method: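 Human lymphoblastoid cells (2500/well) were plated in complete medium, preincubated 5 hr at 37 C, then exposed to compounds for 24 hr at 37 C. Intracellular ATP was read by CellTiter-Glo luminescence, and AC50 came from Hill-equation concentration-response fits.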

[9] = Cell Viability - LYMP2-013 (AID 970);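 note: 0% = DMSO only and full inhibition = tetraoctylammonium bromide control; nearly all actives have a fitted effect of over 55% in size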
Summary of the method: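 Human lymphoblastoid cells, 2500/well, were preincubated 5 hr at 37 C, then treated with compounds for 24 hr at 37 C in complete medium. Intracellular ATP was read by CellTiter-Glo luminescence; AC50 from Hill-equation fits of concentration-response data.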

[10] = Cell Viability - LYMP2-019 (AID 973);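 note: 0% = DMSO alone and full effect = 92 µM tetraoctylammonium bromide; nearly all actives have a fitted effect of over 55% in size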
Summary of the method: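 Human lymphoblastoid cells were seeded at 2500 cells/well, preincubated 5 hr at 37 C, then exposed to compounds for 24 hr at 37 C in complete medium. Intracellular ATP was measured by CellTiter-Glo luminescence; AC50 from Hill fits.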

[11] = Cell Viability - LYMP2-021 (AID 974);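 note: compound exposure lasts 24 hours at 37 °C; % is set by controls: 0 for no effect and ±100 for the full control effect; nearly all actives have a fitted effect of over 55% in size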
Summary of the method: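 Human lymphoblastoid cells (2500/well) were preincubated 5 hr at 37 C, then exposed to compounds for 24 hr at 37 C in complete medium. Intracellular ATP was read by CellTiter-Glo luminescence; AC50 came from Hill-equation fits of concentration-response data.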

[12] = Cell Viability - LYMP2-025 (AID 976);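 note: plate controls were DMSO only for no effect and tetraoctylammonium bromide control for full effect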
Summary of the method: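 Human lymphoblastoid LYMP2-025 cells (2500/well) were pre-incubated 5 hr at 37 C, then treated with compounds for 24 hr at 37 C in complete medium. Viability was read as intracellular ATP by CellTiter-Glo luminescence; AC50 from Hill fits.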

[13] = Cell Viability - LYMP2-002 (AID 977);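 note: compound exposure lasted 24 h at 37 °C; plate controls were DMSO only for no effect and 92 µM tetraoctylammonium bromide for full effect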
Summary of the method: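 Human lymphoblastoid LYMP2-002 cells, 2500 per well, exposed to compounds for 24 h at 37 C in complete medium; viability read as intracellular ATP by CellTiter-Glo luminescence, AC50 from Hill fits.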

[14] = Cell Viability - LYMP2-006 (AID 978); note: % is set by controls: 0 for no effect and ±100 for the full control effect; nearly all actives have a fitted effect of over 60% in size
Summary of the method: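 In this cytotoxicity screen, the human lymphoblastoid line grew in complete medium with test compounds for 24 hr at 37 C. Cellular ATP served as the viability signal.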

[15] = Cell Viability - LYMP2-008 (AID 980); note: % is set by controls: 0 for no effect and ±100 for the full control effect; nearly all actives have a fitted effect of over 60% in size
Summary of the method: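 Human lymphoblastoid cells (2500/well) were plated, held 5 hr at 37 C, then exposed to compounds for 24 hr at 37 C in complete medium. Intracellular ATP was read by CellTiter-Glo luminescence; AC50 from Hill-fitted concentration-response.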

[16] = Cell Viability - LYMP2-012 (AID 982)
[17] = Cell Viability - LYMP2-022 (AID 987)
Summary of the method: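 Human lymphoblastoid cells, 2500/well, preincubated 5 hr at 37 C, then exposed to compounds over a concentration range for 24 hr at 37 C in complete medium. Viability read as intracellular ATP by CellTiter-Glo luminescence after 30 min at room temperature; AC50 from Hill fits.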

[18] = qHTS assay for small molecule agonists of retinoid X receptor alpha signaling (AID 588544); details: HEK293T RXRa-UAS-bla, beta-lactamase reporter, 18 h; 530 nm emission
[19] = qHTS assay for environmental chemicals that activate the Aryl hydrocarbon Receptor (AhR) signaling pathway (AID 651777); details: 1A2-DRE human hepatoma cells, luciferase, 24 h; activation: stronger effect = higher value; note: % of control where 0% means no effect; nearly all actives have a fitted effect of over 15% in size
Summary of the method: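 AhR activation is scored as a rise in luciferase from a stable DRE–CYP1A2 promoter construct in human hepatoma cells. Treatment lasts 24 hr at 37 C; detection uses One-Glo after 30 min at room temperature.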

[20] = qHTS assay for small molecule agonists of the antioxidant response element (ARE) signaling pathway measured by Nrf2-dependant transcriptional activity (AID 720636; active = well fitted curve in the direction sought with a large enough effect in the repeat runs; an effect the other way counts as inactive or inconclusive;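 note: HepG2 cells with an ARE-driven luciferase reporter; % of control where 0% means no effect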)
Summary of the method: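 First, ARE-luc HepG2 cells attached for 6 hr at 37 C in 1% dialyzed FBS medium. Next, compound or DMSO was added and incubated 16 hr. Finally, ONE-Glo reagent was added and luminescence measured after 30 min.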

CC1(C)CCC(NC(=O)[C@H](N)CCC(=O)O)CC1
inactive: outcome [1]

COc1cc([C@H](O)CO)ccc1O
inactive: outcome [1]

CNc1ncnc2c1ncn2[C@H]1C[C@@H](OP(=O)(O)O)[C@H](COP(=O)(O)O)O1
inactive: outcome [1]

COc1cc([C@H](O)C(=O)O)ccc1O
inactive: outcome [1]

Cc1ccccc1CNc1ncnc2c1ncn2[C@@H]1O[C@@H](CO)[C@H](O)[C@@H]1O
inactive: outcome [1]

CCCC[S@@](=N)(=O)CC[C@@H](N)C(=O)O
inactive: outcome [1]

CN1[C@@H]2CC[C@H]1CC(NC(=O)c1nn(C)c3ccccc13)C2 (some centres undefined)
inactive: outcome [1]

C[C@@H]1C[C@@H]2[C@H]3CCC4=CC(=O)C=C[C@]4(C)[C@]3(Cl)[C@@H](O)C[C@@]2(C)[C@@]1(O)C(=O)CO
inactive: outcome [1]

CCCCCCCCCCCCCCCC(=O)NC[C@@H](COP(=O)([O-])OCC[N+](C)(C)C)OCC
inactive: outcome [1]

C=C(C)[C@@H]1CC=C(C(=O)O)CC1
inactive: outcome [1]

Nc1c2c(nc3ccccc13)CCC[C@H]2O
inactive: outcome [1]

Cc1ccc(C(=O)O[C@@H](C(=O)O)[C@@H](OC(=O)c2ccc(C)cc2)C(=O)O)cc1 (tested in a mixture with another compound)
inactive: outcome [1]

C[C@H](N)C(=O)OC(C)(C)Cc1ccc(Cl)cc1
inactive: outcome [1]

CC(=O)[C@@H]1CC[C@@H]2[C@@H]3CC=C4C[C@H](OS(=O)(=O)O)CC[C@@]4(C)[C@H]3CC[C@]21C
inactive: outcome [1]

CNC(=O)[C@@H]1O[C@@H](n2cnc3c(N)ncnc32)[C@@H](O)[C@H]1O
inactive: outcome [1]

COC(=O)[C@H](N)Cc1ccc(Cl)cc1
inactive: outcome [1]

C[C@@H](C(=O)O)c1ccc(C[C@@H]2CCCC2=O)cc1
inactive: outcome [1]

N[C@H](CCCC(=O)O)C(=O)O
inactive: outcome [1]

C[C@@H](COc1ccc(/C=C\c2ccccc2)cc1)[N+](C)(C)C
inactive: outcome [1]

CN[C@@H](CC(C)C)C(=O)N[C@@H]1C(=O)N[C@H](CC(N)=O)C(=O)N[C@H]2C(=O)N[C@H]3C(=O)N[C@H](C(=O)N[C@H](C(=O)O)c4cc(O)cc(O)c4-c4cc3ccc4O)[C@H](O)c3ccc(c(Cl)c3)Oc3cc2cc(c3O[C@@H]2O[C@@H](CO)[C@@H](O)[C@@H](O)[C@H]2O[C@H]2C[C@](C)(N)[C@H](O)[C@H](C)O2)Oc2ccc(cc2Cl)[C@@H]1O
inactive: outcome [1]

COC(=O)[C@](C)(N)Cc1ccc(O)cc1
inactive: outcome [1]

O[C@H](CN1CCN(c2cccc(Cl)c2)CC1)C(c1ccccc1)c1ccccc1
inactive: outcome [1]

COC(=O)[C@H]1[C@H]2C[C@H]3c4[nH]c5ccccc5c4CCN3C[C@@H]2CC[C@@H]1O
inactive: outcome [1]

CO/N=C(\C(=O)N[C@@H]1C(=O)N2C(C(=O)O)=C(CSc3nc(=O)c(O)nn3C)CS[C@@H]12)c1csc(N)n1
inactive: outcome [1]

N.N.N.N.N.N.N.N.N.N.N.N.N.N.O.O.[Ru].[Ru].[Ru]
inactive: outcome [1]

C[C@@H](CN1CCC(Cc2ccccc2)CC1)[C@H](O)c1ccc(O)cc1
inactive: outcome [1]

COc1ccc(CCN(C)CCC[C@@](C#N)(c2cc(OC)c(OC)c(OC)c2)C(C)C)cc1OC
inactive: outcome [1]

COc1ccccc1OC[C@H](O)CN1CCN(CC(=O)Nc2c(C)cccc2C)CC1
inactive: outcome [1]

COc1cc(-c2ccc(N=C=O)c(OC)c2)ccc1N=C=O
inactive: Potency [2] > 92 µM | Potency [3] | outcome [4] | Potency [5] | Potency [6] | Potency [7] | Potency [8] | Potency [9] | Potency [10] | Potency [11] | Potency [12] | Potency [13] | Potency [14] | Potency [15] | Potency [16] | Potency [17] | activation [19] 0.786% and 6.25% | Potency [20]
-18.6%: max response [18]

CCCCC/C=C\C[C@H](O)/C=C\c1cccc(C[C@H](O)CCCCO)n1
inactive: outcome [1]

CC(C)S
-9.69%: max response [18]
inactive: Potency [2] > 92 µM | Potency [3] | outcome [4] | Potency [5] | Potency [6] | Potency [7] | Potency [8] | Potency [9] | Potency [10] | Potency [11] | Potency [12] | Potency [13] | Potency [14] | Potency [15] | Potency [16] | Potency [17] | activation [19] -2.58% | Potency [20]

Brc1ccc(-c2ccccc2)cc1
4.33%: max response [18]
inactive: Potency [2] > 92 µM | Potency [3] | outcome [4] | Potency [5] | Potency [6] | Potency [7] | Potency [8] | Potency [9] | Potency [10] | Potency [11] | Potency [12] | Potency [13] | Potency [14] | Potency [15] | Potency [16] | Potency [17] | activation [19] 11.7% | Potency [20]

Nc1cc([N+](=O)[O-])ccc1O
inactive: Potency [2] > 92 µM | Potency [3] | outcome [4] | Potency [5] | Potency [6] | Potency [7] | Potency [8] | Potency [9] | Potency [10] | Potency [11] | Potency [12] | Potency [13] | Potency [14] | Potency [15] | Potency [16] | Potency [17] | activation [19] 12.6% and 2.53%
-3.91% and 2.48%: max response [18]

Brc1cc(Oc2cc(Br)c(Br)c(Br)c2Br)c(Br)c(Br)c1Br
inactive: Potency [2] > 92 µM | Potency [3] | outcome [4] | Potency [5] | Potency [6] | Potency [7] | Potency [8] | Potency [9] | Potency [10] | Potency [11] | Potency [12] | Potency [13] | Potency [14] | Potency [15] | Potency [16] | Potency [17] | activation [19] -1.15% and -2.65% | Potency [20]
21.6%: max response [18]

CCCCC(CC)COCCCN (centres undefined)
1.27%: max response [18]
inactive: Potency [2] > 92 µM | Potency [3] | outcome [4] | Potency [5] | Potency [6] | Potency [7] | Potency [8] | Potency [9] | Potency [10] | Potency [11] | Potency [12] | Potency [13] | Potency [14] | Potency [15] | Potency [16] | Potency [17] | activation [19] -0.398% | Potency [20]

Oc1cc(Cl)cc(Cl)c1Cl
0.211%: max response [18]
inactive: Potency [2] > 92 µM | Potency [3] | outcome [4] | Potency [5] | Potency [6] | Potency [8] | Potency [9] | Potency [10] | Potency [12] | Potency [13] | Potency [14] | Potency [15] | Potency [16] | Potency [17] | activation [19] 2.22% | Potency [20]
